Bioassay records: PubChem BioAssay, National Center for Advancing Translational Sciences (NCATS)
IL1B secr inh – qHTS for Inhibitors of Inflammasome Signaling: IL-1-beta AlphaLISA Primary Screen. THP-1 LPS/ATP IL-1B secretion, AlphaLISA, 16 h; active compounds read low. activity change, % at 57.5 µM. actives 4.7% (n = 360,000). AID 743279, 2014; in the data active means activity change below about -50%; inconclusive means mostly about -30% to -49%
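THP-1 cells pretreated 1 hr with compounds (up to 57.5 uM final), then stimulated with LPS (250 ng/mL final) plus ATP (1.25 mM final); secreted IL-1B measured by AlphaLISA after 16 hr, decreased signal indicating inhibition.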
TDP1 cell noCPT – qHTS for Inhibitors of human tyrosyl-DNA phosphodiesterase 1 (TDP1): qHTS in cells in absence of CPT; DT40 Tdp1-/- hTDP1 cells, no CPT, ATP luminescence, 48 h; actives 15% (n = 420,000); Potency, µM (titrated, usually from 46.2 µM), without a hit: top-dose activity change, negative = growth inhibition, hits mostly inhibitors; further: potency means the concentration at half of the fitted maximal effect; nearly all actives have a fitted effect of over 55% in size
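Compound effects on proliferation are scored in DT40 Tdp1-/-;hTDP1 cells in the absence of CPT. ATP levels (CellTiter-Glo luminescence) are recorded after a ≥48 hr, 37 °C incubation.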
TDP1 cell CPT – qHTS for Inhibitors of human tyrosyl-DNA phosphodiesterase 1 (TDP1): qHTS in cells in presence of CPT. chicken DT40 Tdp1-/-;hTDP1 cells + 20 nM CPT, ATP luminescence, 48 h. Potency, µM (doses to about 46.2 µM), for the others: at the highest dose activity change, negative = growth inhibition, most hits filed as inhibitors. actives 12% (n = 420,000); further: potency means the concentration at half of the fitted maximal effect; nearly all actives have a fitted effect of over 55% in size
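Cell growth measured by CellTiter-Glo luminescence after a minimum 48 h, 37 C compound exposure with 20 nM CPT in Tdp1-knockout DT40 cells stably expressing hTDP1, seeded 400/well; qHTS titration format.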
ALOX12 inh – Primary qHTS assay for inhibitors of human arachidonate 12S-lipoxygenase (ALOX12): Round 2. Polyunsaturated fatty acid lipoxygenase ALOX12 (Homo sapiens), P18054. purified 12hLO, xylenol orange hydroperoxide absorbance. Potency, µM (titrated, usually from 108 µM), for the others: top-dose activity change, negative = inhibition, most hits filed as inhibitors. actives 1.1% (n = 580,000). AID 1671190, 2021; further: potency means the concentration at half of the fitted maximal effect
Target sequence (P18054 whole entry, looked up): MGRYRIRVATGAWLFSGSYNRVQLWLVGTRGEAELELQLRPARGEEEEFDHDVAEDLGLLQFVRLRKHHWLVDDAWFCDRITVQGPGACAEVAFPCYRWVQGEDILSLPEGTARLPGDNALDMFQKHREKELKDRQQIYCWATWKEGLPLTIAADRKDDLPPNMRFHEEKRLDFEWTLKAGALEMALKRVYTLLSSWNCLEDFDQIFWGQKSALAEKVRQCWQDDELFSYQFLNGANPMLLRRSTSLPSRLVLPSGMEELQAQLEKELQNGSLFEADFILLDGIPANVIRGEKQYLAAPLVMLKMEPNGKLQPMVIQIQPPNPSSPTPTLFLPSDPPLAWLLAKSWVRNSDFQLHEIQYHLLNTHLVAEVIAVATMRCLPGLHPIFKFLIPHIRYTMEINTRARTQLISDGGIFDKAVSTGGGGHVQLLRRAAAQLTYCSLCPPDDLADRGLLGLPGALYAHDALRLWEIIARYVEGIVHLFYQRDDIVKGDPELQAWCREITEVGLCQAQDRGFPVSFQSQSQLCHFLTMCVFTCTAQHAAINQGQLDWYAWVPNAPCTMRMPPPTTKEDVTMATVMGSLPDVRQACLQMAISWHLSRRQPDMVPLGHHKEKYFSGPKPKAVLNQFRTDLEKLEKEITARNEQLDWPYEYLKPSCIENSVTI
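Purified human 12hLO (150 nM final) in 25 mM Hepes, 0.01% Triton X-100, pH 7.0 was preincubated 15 min at room temperature with compound. Then 40 uM arachidonic acid was added, 30 min. Hydroperoxide was read by Fe-XO absorbance ratio 573/405 nm.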
HT1080-NT tox – qHTS for induction of synthetic lethality in tumor cells producing 2HG: qHTS for the HT-1080-NT fibrosarcoma cell line; HT-1080-NT fibrosarcoma viability, CellTiter-Glo ATP luminescence, 48 h; Potency, µM (titrated, usually from 46.1 µM), for inactives: top-dose activity, negative = less viability, actives largely listed as cytotoxic; actives 1.6% (n = 360,000); AID 686970, 2013;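 further: NT is the 2HG producing partner of a matched IDH1 knockdown line; potency means the concentration at half of the fitted maximal effect; 0% = DMSO-treated cells and -100% = media-only wells without cells; nearly all actives have a fitted effect of over 55% in size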
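Luminescent CellTiter-Glo readout after 48 hours of compound exposure at 37 degrees C defined viability of HT-1080-NT cells. Activity was normalized to DMSO wells and cell-free media wells; concentration-response curves were fitted and assigned curve classes.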
HT1080 IDH1KD tx – qHTS for induction of synthetic lethality in tumor cells producing 2HG: qHTS for the HT-1080-IDH1KD cell line; Potency, µM (top dose mostly 46.1 µM), for the others: at the top dose activity, negative = toxicity, usual class: cytotoxic; AID 686971, 2013; actives 2% (n = 360,000); HT-1080 IDH1 knockdown viability, ATP luminescence, 48 h;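 further: potency means the concentration at half of the fitted maximal effect; 0% = DMSO wells and -100% = cell-free medium wells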
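Assay cells: HT-1080 with IDH1 knockdown, 750 per well, RPMI/5% FBS. Exposure: 48 h at 37 °C following 2 h pre-incubation. Read: CellTiter-Glo luminescence; fitted concentration-response, curve class assigned.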
Active calls of the source: *; ? = inconclusive; nt = no result shown; [ ] = remark or other dose. Many of the other results were omitted from the sample, so hits are more common in it than they were. Unless noted, the call rests on the fitted dose curve; in most records, active means well fitted curve in the direction sought with a large enough effect; inconclusive means small, poorly fitted or top-dose-only effect, or another doubt; inactive means no such curve, though single readings can be large; an effect the other way counts as inactive or inconclusive. Unless noted, on the % scale 0 is the no-effect control and ±100 the full control effect.

SMILES | IL1B secr inh | TDP1 cell noCPT | TDP1 cell CPT | ALOX12 inh | HT1080-NT tox | HT1080 IDH1KD tx
O=C1CCN(S(=O)(=O)c2cccs2)CCCC(CO)CCN1 (centres undefined) | nt | nt | nt | 1% | nt | nt
COc1cc(Cl)ccc1C(=O)NC1CCN(c2cc(C(F)(F)F)nc(C)n2)CC1 | nt | nt | nt | 26% | nt | nt
O=C(c1cc(-c2ccccc2Cl)on1)N1CCN(C(=O)c2ccco2)CC1 | -29 | -13% | -10% | -3% | 13% | 0%
N#Cc1nc(COc2ccc(-c3ccccc3)cc2)oc1N1CCC(C(N)=O)CC1 | nt | 18µM* | 13µM* | nt | nt | nt
Fc1cnc(N/N=C/c2ccc(-c3ccc(Br)cc3)o2)nc1N1CCOCC1 | 50 | 3% | 11% | 39% | 1% | -10%
C(=Cc1nc2ccccc2o1)c1ccc2c(c1)OCO2 | 19 | ? | -12% | 1% | -25% | ?
CC1CCN(c2oc(-c3ccco3)nc2S(=O)(=O)c2ccccc2)CC1 | -53* | ? | -8% | ? | -23% | -27%
O=c1[nH]c(N2CCOCC2)nc2c1CCN(Cc1ccc(F)c(Cl)c1)CC2 | nt | nt | nt | 9% | nt | nt
CCCN(CCC)c1nc(N(CCC)CCC)[nH]c(=O)n1 | 13 | 18µM* | 23µM* | -9% | ? | 3%
Cc1ccc2[nH]c(=O)c(CN(CC3CCCO3)C(=S)NCc3ccco3)cc2c1 (centres undefined) | ? | 21µM* | ? | 3% | 0% | -3%
O=C(Nc1ccc2c(N3CCCC3)ncnc2c1)c1ccccc1Cl | nt | nt | nt | 67% | nt | nt
O=C(COc1ccc(/C=N/NS(=O)(=O)c2ccccc2)cc1)NCc1ccccc1 | 4 | -28% | 0% | 155% | 0% | 2%
O=C(NCCNC(=O)c1ccccn1)c1ccc(-c2ccccc2)cc1 | -1 | 21µM* | -8% | 19% | -17% | -9%
Cc1ccc(C)c(S(=O)(=O)N2CCCC2CNC(=O)C(=O)NC2CCCCCC2)c1 (centres undefined) | -23 | 23µM* | ? | 13% | 8% | 12%
Oc1c(Cl)cccc1C=Nc1cc(C(F)(F)F)ccc1Oc1ccccc1 | nt | nt | nt | -26% | nt | nt
CC(C)c1ccc(-c2nonc2NC(=O)c2cc(=O)c3ccc(Br)cc3o2)cc1 | nt | nt | nt | 3% | nt | nt
COCC(=O)NCCC1CCN(C(=O)Nc2ccc(F)cc2)CC1 | nt | nt | nt | 68% | nt | nt
Cc1c(C(=O)N(C)c2ccc(Cl)cc2)cnn1-c1ccccc1 | -11 | 4.6µM* | ? | 5% | -5% | 0%
CCOC(=O)c1oc2ccccc2c1NC(=O)c1cccc(OC)c1 | -19 | 18µM* | 13µM* | -7% | 7%[9.24 µM] | -17%
COc1ccc(Cl)cc1N1C(=O)/C(=C/c2sccc2C)N=C1SCC(=O)NC1CC1 | -70* | 16µM* | ? | ? | -20% | -20%
CC1CN(C(=O)Nc2ccc(C(=O)NCc3ccccc3F)cc2)c2ccccc2S1 (centres undefined) | nt | 15µM* | 23µM* | -1% | nt | nt
COc1cccc(C(=O)Nc2nc3ccc(S(=O)(=O)N4CCCC4)cc3s2)c1 | nt | 5.2µM* | 4.6µM* | -19% | nt | nt
C#CCN(Cc1ccc(C)cc1)C(=O)CCC(=O)CCC(=O)c1ccc(C)s1 | nt | nt | nt | -12% | nt | nt
O=c1c(N2CCN(c3ccc(F)cc3)CC2)csc2ccc(F)cc12 | nt | ? | 18µM* | ? | nt | nt
COc1ccc(C(=O)Nc2ccc(-c3noc([C@@H]4CCCN4Cc4ccc(F)cc4)n3)cn2)cc1 | nt | nt | nt | -8% | nt | nt
SMILES | IL1B secr inh | TDP1 cell noCPT | TDP1 cell CPT | ALOX12 inh | HT1080-NT tox | HT1080 IDH1KD tx
Cc1nnc(N2CCC(C(=O)N3CCCCCC3)CC2)c2nn(-c3ccc(Cl)cc3)c(C)c12 | -26 | ? | 18µM* | 4% | -14% | 0%
O=C1CCN(S(=O)(=O)c2ccccc2)CCCN(Cc2cn[nH]c2-c2cccs2)CCN1 | nt | nt | nt | -3% | nt | nt
CCCCNC(=O)CC1Nc2cc(C)c(C)cc2NC1=O (centres undefined) | nt | 5.2µM* | 4.6µM* | 185% | nt | nt
Cc1nc(-c2ccc(F)cc2)c(CC(=O)N2CCN(S(=O)(=O)c3cccc(F)c3)CC2)s1 | -2 | 15µM* | 21µM* | ? | -6% | -2%
Cc1cccc(N(C)S(=O)(=O)c2c(C(=O)N3CCCCCC3)c(C)n(C)c2C)c1 | nt | 21µM* | 16µM* | 0% | nt | nt
N#Cc1ccc(/C=C/C(=O)N2CCCCC2c2ccc(C(F)(F)F)cc2)cc1 (centres undefined) | nt | nt | nt | 1% | nt | nt
N#Cc1ccc(COC(=O)c2ccc3c(c2)NC(=O)CS3)cc1 | nt | nt | nt | -6% | nt | nt
CCOC(=O)C1=C(N)Oc2cc(O)ccc2C1c1cccc(Cl)c1 (centres undefined) | 5 | ? | ? | ? | 9.2µM* | 7.3µM*
CCc1cc(C(c2ccncc2)N2CCN(C)CC2)c(NC(=O)c2ccccc2)s1 (centres undefined) | -2 | -33% | -18% | -20% | -1% | 0%
CNc1ccc(OC)cc1-n1cnc(-c2ccc([N+](=O)[O-])cc2)c1 | 24 | -14% | -19% | ? | -15% | -21%
CCn1c(SCc2nc(-c3ccccc3)oc2C)nc2c(=O)[nH]cnc21 | nt | nt | nt | 7% | nt | nt
COCCn1c(C)c(C)c(S(=O)(=O)c2ccc(F)cc2)c1NC(=O)COC | nt | nt | nt | 2% | nt | nt
Cc1ccc(Cc2c[nH]c(=S)s2)cc1 | 1 | ? | 7% | 35µM* | -17% | -1%
O=C(/C=C/c1cccs1)Nc1ccncc1 | ? | ? | -8% | 14% | 17% | -1%
CCCn1c(CNc2ccc(Br)cc2)nc2ccccc21 | -28 | ? | 23µM* | 7% | 1% | -7%
CCc1ccc(C(=O)COC(=O)c2ccc3cc(OC)ccc3c2)s1 | nt | nt | nt | 49% | nt | nt
Cc1ccc(Cl)cc1NC(=O)Nc1cc2c(cc1Oc1ccccc1)n(C)c(=O)n2C | nt | nt | nt | 6% | nt | nt
